Data reported in PubChem BioAssay AID485364 (National Center for Advancing Translational Sciences (NCATS), 2010).
About 11,000 (3.1%) of roughly 360,000 compounds were called active. A call without a number means that no potency is given here. About 4% were inconclusive and are not listed. The sample holds actives, similar compounds and a random draw of the others, so the mix is not that of the screen. Calls come from the whole dose curve; as a rule, active = well fitted inhibition curve with a large enough effect; inconclusive = small, poorly fitted or top-dose-only effect; inactive = no such curve, though single readings can be large or run the other way.

Biological target: Schistosoma mansoni thioredoxin glutathione reductase (TGR) (UniProt Q962Y6)
Test: qHTS Assay for the Inhibitors of Schistosoma Mansoni Peroxiredoxins; note: nearly all actives have a fitted effect of over 60% in size
Settings: purified TGR, DTNB reduction, TNB absorbance 405 nm; series mostly up to 114 µM
In short: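 Kinetic colorimetric format: TGR-catalysed, NADPH-driven DTNB reduction monitored via TNB absorbance. Enzyme dispensed at 20 nM; compound exposure 15 min at room temperature before reaction start.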
Potency is the fitted concentration of half-maximal effect.

Structure (SMILES)	Potency
Cc1cccc(N(Cc2ccccc2)C(=O)c2ccccc2F)c1	inactive
O=C1c2ccccc2C(=O)N1CCC(O)C[N+](=O)[O-] (stereo not drawn)	28.2 µM (active)
Cc1cc(NS(=O)(=O)c2ccc3oc(=O)c4ncn(C)c4c3c2)ccc1Br	inactive
O=C(NNS(=O)(=O)Cc1ccccc1)c1ccc([N+](=O)[O-])cc1	inactive
Cc1ccccc1NC(=O)Cn1c(=O)n(CCCCC(=O)NCc2ccccc2Cl)c(=O)c2ccccc21	inactive
CN(Cc1ccccc1)c1ccc(-c2nc(-c3ccccc3)no2)cc1[N+](=O)[O-]	inactive
Cc1ccc(S(=O)(=O)N2CCC(C(=O)OCC(=O)N3CC(=O)Nc4ccccc43)CC2)cc1	inactive
CCOC(=O)c1c(-c2ccc(-c3ccccc3)cc2)csc1NC(=O)CCC(=O)O	inactive
COc1cn(CC(=O)Nc2cccc(C)c2C)c(CN2CCCCC2)cc1=O	inactive
CCCCn1c(CNC(=O)C23CC4CC(CC(C4)C2)C3)nnc1SCC(=O)Nc1ccc(C)cc1	inactive
CC(C)CN(CC(C)C)C(=O)CN1c2cccc3cccc(c23)S1(=O)=O	inactive
Cn1c2ccc(F)cc2c2nnc(NN)nc21	50.1 µM (active)
CCC(=O)N1N=C(c2ccc(OC)cc2)CC1c1cn(-c2ccccc2)nc1-c1cccs1 (stereo not drawn)	inactive
CCCCNC(=O)c1ccc2c(c1)NC(=O)C(C(C)C)N2 (stereo not drawn)	inactive
Cc1[nH][nH]c(=O)c1C(c1ccc(-c2ccc(Cl)cc2)o1)c1c(C)[nH][nH]c1=O	25.1 µM (active)
Cc1ccccc1N1C(=O)C2ON(c3ccccc3)C(c3ccncc3)C2C1=O (stereo not drawn)	44.7 µM (active)
Cc1cc(C)cc(NC(=S)NCCCN2CCOCC2)c1	inactive
CCOc1cccc(CNC(=O)c2ccc(N3CCCC3)c(NC(=O)Nc3ccccc3CC)c2)c1	inactive
CCOC(=O)COc1nc(C)cc(C(F)(F)F)c1C#N	inactive
Oc1ccc(C2Nc3cccc4cccc(c34)N2)cc1	14.1 µM (active)

Structure (SMILES)	Potency
COc1ccc(C2/C(=C(/O)c3ccc(OC(C)C)cc3)C(=O)C(=O)N2CCCN2CCOCC2)cc1 (stereo not drawn)	20 µM (active)
Cn1nc(-c2ccccc2)c2cc([N+](=O)[O-])ccc21	inactive
CC(OC(=O)CN1C(=O)COc2ccccc21)C(=O)NCc1ccc(F)cc1 (stereo not drawn)	inactive
Oc1ccc(CNc2ccccc2O)cc1	20 µM (active)
O=C(CSc1nc2c(c(=O)[nH]1)CN(Cc1ccc(F)cc1)CC2)Nc1ccccc1Cl	inactive
O=C(NC1CCCCC1)c1ccc(-c2ccc(Cl)cc2)o1	35.5 µM (active)
O=C(/C=C/c1ccccc1)Nc1cc(-c2nc3cc(Cl)ccc3o2)ccc1Cl	inactive
COc1cc2c(=O)c(S(=O)(=O)c3ccc(C(C)C)cc3)cn(Cc3ccccc3C)c2cc1OC	inactive
Cc1ccc(Nc2c(-c3ccc(C)s3)nc3ccccn23)cc1	inactive
COc1cccc(N(CC(=O)NCCSc2ccccn2)S(C)(=O)=O)c1	inactive
O=C(CCCN1C(=O)/C(=C/c2cccs2)SC1=S)Nc1ccc(O)cc1	inactive
COc1ccccc1CNc1nccn(-c2ccc(F)cc2)c1=O	inactive
COc1ccc(N2CCN(c3nc(-c4ccccc4F)nc4ccccc34)CC2)cc1	inactive
CCCCc1nn2c(=O)cc(COC(=O)c3ccccc3NC(=O)C(C)(C)C)nc2s1	inactive
COc1ccc(CC(=O)NCCc2sc3nc(-c4ccc(OC)cc4)nn3c2C)cc1	inactive
Cc1n[nH]c(=O)c2c(NC(=O)CSc3cc(Cl)ccc3Cl)oc(C)c12	inactive
COc1cc(CN(CC2CCCO2)C(=O)c2ccccc2F)cc(OC)c1OC (stereo not drawn)	inactive
Cc1cc(C)c2oc(C(=O)Nc3ccc(S(=O)(=O)N(C)c4ccccc4)cc3)cc(=O)c2c1	inactive
C/C=C\C=C\C(=O)N1CC2(CC(c3cccc(NC(=O)/C(C)=C\C)c3)=NO2)C[C@H]1C(N)=O (stereo partly drawn)	7.94 µM (active)
C/C(=N\N1CCN(Cc2ccc(C)cc2)CC1)c1ccco1	inactive

Structure (SMILES)	Potency
COc1ccccc1Nc1c2c(nc3ccc(NC(=O)/C=C/c4cc(OC)c(OC)c(OC)c4)cc13)CCCC2	inactive
CO/N=C/c1ccc(N2CCN(C(=O)c3cccc(Cl)c3)CC2)c([N+](=O)[O-])c1	inactive
CCCc1cc(-c2nc(-c3ccc(C)cc3)cs2)ccn1	inactive
Cc1ccc(C(=O)N2c3ncnn3C3(CCCCC3)[C@@H]3CCCC[C@@H]32)cc1	inactive
CCN(CC)C(=O)CSc1nc2cc3c(cc2c(=O)n1CCCC(=O)NCc1ccc2c(c1)OCO2)OCO3	inactive
COc1cccc(NC(=O)CCNS(=O)(=O)c2ccc3c(c2)oc(=O)n3C)c1	inactive
NC(=O)c1c(Nc2nc3c(F)cccc3s2)sc2c1CCCC2	39.8 µM (active)
Cc1cc(C)nc(N(C#N)CC(=O)Nc2ccccc2)n1	inactive
COC(=O)c1cccc(N2C(=O)C3C4C=CC(CC4)C3C2=O)c1 (stereo not drawn)	inactive
O=c1[nH]c(O)c(C=Nc2cc(F)cc(F)c2)c(=O)[nH]1	inactive
Cc1ccc(CN2CCN(Cc3cn(C)nc3-c3ccccc3)CC2CCO)o1 (stereo not drawn)	inactive
O=Cc1c(N2CCN(c3cccc(Cl)c3)CC2)nc2ccccn2c1=O	inactive
CC(CCc1ccccc1)NC(=O)c1cnc(Cl)c(Cl)c1 (stereo not drawn)	inactive
CC(C)NC(=O)C1CCC(Cn2c(=O)c3sccc3n(Cc3ccc(F)cc3)c2=O)CC1 (stereo not drawn)	inactive
Cc1ccc(CNC(=O)c2c(O)nc3c(C)cccn3c2=O)cc1	inactive
CCc1cccc(-n2nnc(-c3nsc(NC(=O)c4ccc(C)cc4)n3)c2C)c1	inactive
COc1ccc(CCNC(=O)c2ccc(CSCc3ccc(C)cc3)o2)cc1OC	inactive
COc1ccccc1C(=O)NCCn1cc(SCc2ccccc2Cl)c2ccccc21	inactive
